Compound activity as filed in PubChem.
The sample as a whole holds a higher share of hits than the screen did.
IL-1B inflam inh: qHTS for Inhibitors of Inflammasome Signaling: IL-1-beta AlphaLISA Primary Screen. THP-1 LPS/ATP IL-1B secretion, AlphaLISA, 16 h; active compounds read low. activity change, % at 57.5 µM. actives 4.7% (n = 360,000); in the data active = activity change below about -50%; inconclusive = mostly about -30% to -49%
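Secreted IL-1B measured by AlphaLISA bead assay after 16 h compound exposure of THP-1 cells; compounds (final up to 57.5 uM) added 1 h before LPS (250 ng/mL) and ATP (1.25 mM) stimulation; lower signal means less secretion.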
DT40 TDP1 CPT: qHTS for Inhibitors of human tyrosyl-DNA phosphodiesterase 1 (TDP1): qHTS in cells in presence of CPT; Potency, µM (doses to about 46.2 µM), usual class: inhibitors; actives 12% (n = 420,000); chicken DT40 Tdp1-/-;hTDP1 cells + 20 nM CPT, ATP luminescence, 48 h; also: nearly all actives have a fitted effect of over 55% in size
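Cell growth measured by CellTiter-Glo luminescence after a minimum 48 h, 37 C compound exposure with 20 nM CPT in Tdp1-knockout DT40 cells stably expressing hTDP1, seeded 400/well; qHTS titration format.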
DT40 TDP1 no CPT: qHTS for Inhibitors of human tyrosyl-DNA phosphodiesterase 1 (TDP1): qHTS in cells in absence of CPT; DT40 Tdp1-/- hTDP1 cells, no CPT, ATP luminescence, 48 h; Potency, µM (doses to about 46.2 µM), hits mostly inhibitors; actives 15% (n = 420,000); AID 686978, 2013; also: nearly all actives have a fitted effect of over 55% in size
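Camptothecin absent (DMSO only). Human TDP1-complemented DT40 knockout cells, 400 cells/well, 37 °C for minimum 48 hr; ATP measured via CellTiter-Glo, 30 min dark incubation, luminescence.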
HT1080 IDH1KD tx: qHTS for induction of synthetic lethality in tumor cells producing 2HG: qHTS for the HT-1080-IDH1KD cell line; HT-1080 IDH1 knockdown viability, ATP luminescence, 48 h; Potency, µM (doses to about 46.1 µM), actives largely listed as cytotoxic; actives 2% (n = 360,000); AID 686971, 2013
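CellTiter-Glo luminescence after 48 h compound exposure at 37 degrees C of IDH1-knockdown HT-1080 cells in 5% FBS RPMI. %Activity scaled between DMSO wells and cell-free media wells, with curves fitted and assigned curve classes.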
ALOX12 inh: Primary qHTS assay for inhibitors of human arachidonate 12S-lipoxygenase (ALOX12): Round 2 | purified 12hLO, xylenol orange hydroperoxide absorbance | Potency, µM (highest dose often 108 µM), actives largely listed as inhibitors | actives 1.1% (n = 580,000) | AID 1671190, 2021
Target sequence (P18054 whole entry, looked up): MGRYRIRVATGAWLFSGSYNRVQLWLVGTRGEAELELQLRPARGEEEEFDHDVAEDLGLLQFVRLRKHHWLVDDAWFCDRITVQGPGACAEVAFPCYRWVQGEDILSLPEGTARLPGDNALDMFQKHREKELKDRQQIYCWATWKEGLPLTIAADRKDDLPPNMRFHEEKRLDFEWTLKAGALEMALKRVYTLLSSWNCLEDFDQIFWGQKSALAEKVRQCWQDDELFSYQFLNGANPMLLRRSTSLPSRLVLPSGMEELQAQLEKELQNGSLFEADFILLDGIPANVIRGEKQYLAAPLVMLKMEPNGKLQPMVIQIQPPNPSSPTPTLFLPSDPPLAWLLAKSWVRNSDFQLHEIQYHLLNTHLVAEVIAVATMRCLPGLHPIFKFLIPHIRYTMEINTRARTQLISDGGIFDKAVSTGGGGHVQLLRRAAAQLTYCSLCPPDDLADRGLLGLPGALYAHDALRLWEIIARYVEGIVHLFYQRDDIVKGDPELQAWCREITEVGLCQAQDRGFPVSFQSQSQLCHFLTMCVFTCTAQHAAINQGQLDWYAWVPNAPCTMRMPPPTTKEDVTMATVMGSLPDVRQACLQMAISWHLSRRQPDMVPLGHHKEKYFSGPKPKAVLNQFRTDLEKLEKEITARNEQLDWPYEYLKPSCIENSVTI
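Purified human 12hLO at 150 nM in 25 mM Hepes, 0.01% Triton X-100, pH 7.0, preincubated 15 min at room temperature with compound. Reaction started with 40 uM arachidonic acid, 30 min at room temperature. Hydroperoxide measured by Fe-xylenol orange, 573/405 nm absorbance ratio.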
HT1080-NT tox: qHTS for induction of synthetic lethality in tumor cells producing 2HG: qHTS for the HT-1080-NT fibrosarcoma cell line | actives 1.6% (n = 360,000) | HT-1080-NT fibrosarcoma viability, CellTiter-Glo ATP luminescence, 48 h | AID 686970, 2013 | Potency, µM (titrated, usually from 46.1 µM), hits mostly cytotoxic;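 also: NT is the 2HG producing partner of a matched IDH1 knockdown line; nearly all actives have a fitted effect of over 55% in size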
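A 48-hour cytotoxicity screen used HT-1080-NT cells plated 2 hours before compound delivery. ATP-based CellTiter-Glo luminescence measured viability, normalized to DMSO and no-cell controls.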
Hits are given with their value; . = inactive; ? = inconclusive; / = no result given. Unless noted, calls follow the shape of the dose curve; as a rule, active = well fitted curve in the direction sought with a large enough effect; inconclusive = small, poorly fitted or top-dose-only effect, or another doubt; inactive = no such curve, though single readings can be large; an effect the other way counts as inactive or inconclusive.

SMILES | IL-1B inflam inh | DT40 TDP1 CPT | DT40 TDP1 no CPT | HT1080 IDH1KD tx | ALOX12 inh | HT1080-NT tox
CCN1CCN(c2cc(C)c3cc(NC(=O)c4ccncc4)ccc3n2)CC1 | . | ? | ? | . | . | .
CSCC(=O)N1CCC(c2nnc(CN3CCN(C)CC3)n2C)CC1 | / | / | / | / | . | /
CC1(C)CC(=O)C2=C(C1)Nc1[nH]n(-c3ccccc3)c(=O)c1C2c1ccc2c(c1)OCO2 (configuration not stated) | . | 7.31µM | 5.17µM | . | ? | .
O=C(CCC1CCCN(C(=O)CC2=CCCCC2)C1)N1CCN(c2ccccn2)CC1 (configuration not stated) | . | ? | 16µM | . | . | .
CNC(=S)N1CCC(c2nc3ccccc3s2)CC1 | . | ? | ? | . | . | .
CC1=C(C(=O)N(C(C)C)C(C)C)CC(CC(=O)NC2CCCC2)C(=O)N1CCC1=CCCCC1 (configuration not stated) | ? | ? | 23µM | . | . | .
CN1CCN(CCCNC(=O)c2ccc(/C=C3\Oc4ccccc4N(Cc4ccccc4F)C3=O)cc2)CC1 | . | ? | 20.6µM | . | . | .
Cc1cc(NCCCO)n2nc(-c3cccs3)cc2n1 | / | . | . | . | . | .
COc1ccc(/C=C/C(=O)OCC(=O)NCc2ccco2)c(OC)c1 | . | . | ? | . | . | .
Cc1[nH]c2ccccc2c1N=Nc1cc(C(=O)O)cc(C(=O)O)c1 | . | . | . | . | . | .
CC(C)(O)C(=O)NNC(=S)Nc1cccc(C(F)(F)F)c1 | . | . | . | . | . | .
Cc1ccc(OCC(=O)N/N=C/C=C/c2ccco2)cc1C | ? | ? | ? | . | 40µM | .
CC(C)CN1C(=O)c2ccccc2C(C(=O)Nc2ccc(C(N)=O)cc2)C12CCCC2 (configuration not stated) | / | / | / | / | . | /
O=C(Cn1nc(N2CCN(c3ccccc3)CC2)ccc1=O)Nc1ccc(F)cc1F | / | . | ? | / | . | /
CCC(CC)COC(=O)C1=C(C)NC(=O)NC1c1ccc2c(c1)OCO2 (configuration not stated) | -79 | . | ? | ? | . | .
O=C1C(=O)N(CCCc2ccccc2)c2ccccc21 | . | 2.1µM | 1.6µM | . | / | .
CCCc1cc(=O)[nH]c(SCC(=O)Nc2sc3c(c2C#N)CCC(C)C3)n1 (configuration not stated) | . | . | . | . | 40µM | .
CC(C)OC(=O)c1c(-c2ccc(Cl)c(Cl)c2)csc1NC(=O)CCC(=O)O | / | / | / | / | . | /
CCOC(=O)c1cccc(OCC(O)CNCCOc2ccccc2F)c1 (configuration not stated) | . | . | . | . | ? | .
O=C1CC(/C=C/c2ccco2)=Nc2ccccc2N1 | . | ? | ? | . | / | .
CN1CCN(C2=C(NS(=O)(=O)c3ccccc3)C(=O)c3ccccc3C2=O)CC1 | . | 23µM | ? | . | / | .
O=C(CN1C(=O)C(=O)c2ccccc21)NCCc1ccccc1 | . | ? | ? | . | . | .
Cc1ccc(-n2ncc3c(NCCCc4ccccc4)ncnc32)cc1C | / | ? | ? | / | . | /
Cc1nn(C2CCS(=O)(=O)C2)c(C)c1CN(C)C(=O)c1ccccc1 (configuration not stated) | . | . | . | . | . | .
O=c1oc(-c2ccc([N+](=O)[O-])cc2)nc2ccc(O)cc12 | -68 | . | . | . | . | .
SMILES | IL-1B inflam inh | DT40 TDP1 CPT | DT40 TDP1 no CPT | HT1080 IDH1KD tx | ALOX12 inh | HT1080-NT tox
CCOC(=O)c1c(C)oc2ccc(N(C(=O)Oc3ccccc3)S(=O)(=O)c3ccccc3)cc12 | / | . | . | / | . | /
Fc1ccc(Nc2nc(-c3cccc(Cl)c3)c3c(n2)-c2ccccc2OC3)cc1 | / | . | ? | / | . | /
CCOC(=O)c1c(CS(=O)(=O)c2ccccc2)n(C)c2cc(Br)c(O)c(CN(C)C)c12 | . | 14.6µM | 13µM | . | . | .
CCOC(=O)c1ccc(S(=O)(=O)NNC(=O)c2cccc(N(C)C)c2)cc1 | -141.2 | . | . | . | ? | .
CC(=O)c1ccc(C(=O)N2CCc3c([nH]c4ccccc34)C2c2cccc(C)n2)s1 (configuration not stated) | -67 | 23µM | 15µM | ? | . | .
Cc1cccnc1C(NC(=O)C1CCN(Cc2ccccc2)CC1)c1ccc(F)cc1 (configuration not stated) | . | ? | ? | . | . | .
COc1ccc(-c2cc(C)no2)cc1S(=O)(=O)N1CCN(c2ccccn2)CC1 | -77.3 | ? | 20.6µM | . | . | .
Cc1cc(C)cc(-n2c(SCC(=O)Nc3cccc(S(=O)(=O)NC4=NCCCCC4)c3)nc3ccccc3c2=O)c1 | . | 18µM | ? | . | . | ?
CC(C)(C)C(=O)Oc1ccc2c(c1)nc(NC(=O)c1cccc([N+](=O)[O-])c1)n2CCCO | / | / | / | / | . | /
Cc1ccc(NC(=O)/C(C#N)=C/c2cc(C)n(-c3ccc(Br)cc3)c2C)cc1C | / | 4.61µM | 5.8µM | / | . | /
C[C@@H]1CN([C@H](C)CO)S(=O)(=O)c2ccc(C#CC3CCCC3)cc2O[C@H]1CN(C)C(=O)Cc1ccccc1 | -81 | 5.8µM | 5.8µM | ? | ? | ?
O=C(Nc1ccccc1)Nc1cc([N+](=O)[O-])ccc1F | . | . | ? | . | . | .
